From PubChem BioAssay (Tox21)
Results filed as inconclusive are left out. Entries that show only a call come without a potency. Active and inactive are the calls of the source. Unless noted, calls follow the shape of the dose curve; as a rule, active = well fitted curve in the direction sought with a large enough effect in the repeat runs; inconclusive = weak or mixed curves; inactive = no such curve, though single readings can be large; an effect the other way counts as inactive or inconclusive.

Assays:
[1] = qHTS assay to identify small molecule agonists of the RXR signaling pathway - cell viability counter screen (AID 1159529); also: nearly all actives have a fitted effect of over 50% in size; also: potency is read from the fitted curve at half-maximal effect
Method in brief: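 Steps: seed RXR-alpha-UAS-bla HEK 293T cells in assay medium containing 2% charcoal-stripped FBS; incubate 5 hr; add compounds in DMSO; incubate 16 hr at 37 C; after the bla read, add CellTiter-Glo and read luminescence at 30 min.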

[2] = qHTS assay to identify small molecule antagonists of the retinoid acid receptor (RAR) signaling pathway - cell viability counter screen (AID 1159551); also: nearly all actives have a fitted effect of over 35% in size; also: potency is read from the fitted curve at half-maximal effect
Method in brief: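 Measured by luminescent ATP detection, viability reflects C3RL4 cells treated 6 h at 37 C with test chemicals in the presence of 1 uM (final) retinol.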

[3] = qHTS assay to identify small molecule antagonists of the retinoic acid receptor (RAR) signaling pathway (AID 1159552; also: nearly all actives have a fitted effect of over 50% in size; also: potency is read from the fitted curve at half-maximal effect)
Method in brief: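 Retinol at 1 uM final stimulated RARE-luciferase expression in C3RL4 cells exposed to test compounds for 6 hr at 37 C. Reduced luminescence, read 30 min after detection reagent, indicated pathway antagonism.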

[4] = qHTS assay to identify small molecule agonists of the retinoic acid receptor (RAR) signaling pathway (AID 1159553); also: potency is read from the fitted curve at half-maximal effect
Method in brief: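 6 hr compound exposure (DMSO vehicle) of overnight-plated C3RL4 RARE-luc cells at 37 C; luminescence quantified after 30 min RT with luciferase reagent.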

[5] = qHTS assay to identify small molecule antagonists of the estrogen related receptor (ERR) signaling pathway - cell viability counter screen (AID 1224818); also: series mostly up to about 46 µM
Method in brief: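 Compounds dissolved in DMSO were applied to ERR cells seeded at 2,000 per well 6 h earlier. Cell viability followed 17.5 h later via 30-min CellTiter-Fluor fluorescence.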

[6] = qHTS assay to identify small molecule agonists of the estrogen related receptor (ERR) signaling pathway (AID 1224820)
Method in brief: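 After 6 h plating (2,000 cells/well) and 18 h compound treatment at 37 C, ERR cells were lysed with One-Glo and luminescence read after 30 min at room temperature.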

[7] = tested on: estrogen-related receptor alpha (ERRalpha) with PGC-1alpha coactivator, human; assay: qHTS assay to identify small molecule antagonists of the estrogen related receptor signaling pathway with the pleiotropic PPARgamma coactivator (PGC) (AID 1224821; calls by dose curve;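 also: series mostly up to about 46 µM; lower luminescence signal means antagonism of PGC/ERR signalling; nearly all actives have a fitted effect of over 50% in size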)
Method in brief: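 Luminescence from One-Glo luciferase reagent (30 min, room temperature) measured after 18 h compound treatment at 37 °C. Cells carry the PGC/ERR reporter and were seeded 6 h prior to dosing.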

[8] = qHTS assay to identify small molecule antagonists of the estrogen related receptor signaling pathway with the pleiotropic PPARgamma coactivator (PGC) cell viability counter screen (AID 1224822; also: potency is read from the fitted curve at half-maximal effect)
Method in brief: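 Counter screen for cell viability: PGC/ERR cells, 6 h pre-incubation after plating, 17.5 h compound exposure at 37 C, fluorescence from CellTiter-Fluor after 30 min.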

[9] = qHTS assay to identify small molecule agonists of the estrogen related receptor signaling pathway with the pleiotropic PPARgamma coactivator (PGC) (AID 1224823)
Method in brief: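 Luminescence from One-Glo reagent (30 min, room temperature) was read after 18 h compound treatment at 37 C of PGC/ERR cells plated 6 h beforehand; compounds delivered in DMSO by pin tool.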

[10] = qHTS assay to identify small molecule antagonists of the estrogen related receptor (ERR) signaling pathway from Tox21 library - cell viability counter screen (AID 1224834); also: nearly all actives have a fitted effect of over 30% in size; also: potency is read from the fitted curve at half-maximal effect
Method in brief: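 Seeded ERR cells were rested 6 h at 37 C/5% CO2 before compounds, positive and negative controls or DMSO were added. Incubation continued for 17.5 h, and viability was then quantified by CellTiter-Fluor fluorescence.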

[11] = target: Luciferin 4-monooxygenase (Photinus pyralis) (UniProt P08659); assay: qHTS assay to identify small molecule inhibitors of firefly luciferase (AID 1224835); also: nearly all actives have a fitted effect of over 25% in size; also: potency is read from the fitted curve at half-maximal effect
Method in brief: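 Inhibition of purified Photinus luciferase is measured by luminescence. Substrate levels (D-luciferin, ATP) sit at their KM values. Each compound is tested in a concentration series.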

[12] = qHTS assay to identify small molecule agonists of the constitutive androstane receptor (CAR) signaling pathway - cell viability counter screen (AID 1224836); also: nearly all actives have a fitted effect of over 45% in size; also: potency is read from the fitted curve at half-maximal effect
Method in brief: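 Cells were seeded and incubated 4 hrs. Compounds were added across 15 concentrations together with PK11195 at 0.75 uM final. Plates were incubated 23 hrs at 37 C. CellTiter-Fluor was added and fluorescence measured.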

[13] = qHTS assay to identify small molecule antagonists of the constitutive androstane receptor (CAR) signaling pathway - cell viability counter screen (AID 1224837); also: nearly all actives have a fitted effect of over 45% in size; also: potency is read from the fitted curve at half-maximal effect
Method in brief: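 To flag cytotoxic false antagonists, HepG2 hCAR/CYP2B6-2.2kb cells were treated 23 hr with 15-concentration compound series and 50 nM CITCO at 37 C/5% CO2; CellTiter-Fluor fluorescence was the measured end point.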

[14] = qHTS assay to identify small molecule antagonists of the estrogen related receptor signaling pathway with the pleiotropic PPARgamma coactivator (PGC) from Tox21 10K library - cell viability counter screen (AID 1224840; active = well fitted cell-killing curve with a large enough effect in the repeat runs, not every such curve was filed as active; also: nearly all actives have a fitted effect of over 40% in size; also: potency is read from the fitted curve at half-maximal effect)
Method in brief: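 Seeded PGC/ERR cells (2,000/well, 6 h, 37 C/5% CO2) get compound by pin tool; 17.5 h incubation at 37 C; CellTiter-Fluor added, 30 min, fluorescence measured.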

[15] = qHTS assay to identify small molecule agonists of the estrogen related receptor signaling pathway with the pleiotropic PPARgamma coactivator (PGC) from Tox21 10K library (AID 1224842); also: nearly all actives have a fitted effect of over 15% in size; also: potency is read from the fitted curve at half-maximal effect
Method in brief: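 Luminescence from One-Glo (30 min, room temperature) measured after PGC/ERR cells had 18 h at 37 C with pinned compound (23 nL in DMSO). Cells had been seeded at 2,000 per well and pre-incubated 6 h.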

[16] = target: Thyrotropin receptor (Homo sapiens) (UniProt P16473); assay: qHTS assay to identify small molecule agonists of the thyroid stimulating hormone receptor (TSHR) signaling pathway (AID 1224843; calls by dose curve; also: nearly all actives have a fitted effect of over 45% in size; also: potency is read from the fitted curve at half-maximal effect)
Method in brief: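 Agonist activity read as cAMP rise via d2/cryptate HTRF competition, 1 h room-temperature detection, in HEK293 cells expressing TSHR. Fifteen-point titrations, each run in triplicate, with a 30 min room-temperature incubation beforehand.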

[17] = target: Nuclear receptor subfamily 1 group I member 3 (Homo sapiens) (UniProt Q14994); assay: qHTS assay to identify small molecule agonists of the constitutive androstane receptor (CAR) signaling pathway (AID 1224839); also: nearly all actives have a fitted effect of over 15% in size; also: potency is read from the fitted curve at half-maximal effect
Method in brief: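 Cells were plated and incubated 4 hrs, then dosed with compounds at 15 concentrations. PK11195 was added to 0.75 uM final. After 24 hrs at 37 C, luciferase luminescence was measured.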

[18] = target: Nuclear receptor subfamily 1 group I member 3 (Homo sapiens) (UniProt Q14994); assay: qHTS assay to identify small molecule antagonists of the constitutive androstane receptor (CAR) signaling pathway (AID 1224838);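 also: HepG2 cells stably expressing hCAR with CYP2B6 luciferase reporter stimulated by CITCO; nearly all actives have a fitted effect of over 40% in size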; also: potency is read from the fitted curve at half-maximal effect
Method in brief: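 Human hepatoma HepG2 cells expressing hCAR and a CYP2B6 promoter (2.2 kb) luciferase construct; compound titration (15 points) with 50 nM CITCO final, 24 h at 37 C/5% CO2; luminescence via ONE-Glo after 30 min at room temperature.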

[19] = qHTS assay to identify small molecule antagonists of the estrogen related receptor signaling pathway with the pleiotropic PPARgamma coactivator (PGC) from Tox21 10K library (AID 1224841; call rule not given here; also: actives are mostly falling curves and most rising ones were filed inactive; nearly all actives have a fitted effect of over 50% in size; also: potency is read from the fitted curve at half-maximal effect)
Method in brief: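 Test chemicals dissolved in DMSO were applied to pre-incubated (6 h) PGC/ERR cells at 2,000 cells/well for an 18 h, 37 C treatment; reporter luminescence was then read using One-Glo.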

Sequence of Thyrotropin receptor (Homo sapiens) (P16473 whole entry, looked up): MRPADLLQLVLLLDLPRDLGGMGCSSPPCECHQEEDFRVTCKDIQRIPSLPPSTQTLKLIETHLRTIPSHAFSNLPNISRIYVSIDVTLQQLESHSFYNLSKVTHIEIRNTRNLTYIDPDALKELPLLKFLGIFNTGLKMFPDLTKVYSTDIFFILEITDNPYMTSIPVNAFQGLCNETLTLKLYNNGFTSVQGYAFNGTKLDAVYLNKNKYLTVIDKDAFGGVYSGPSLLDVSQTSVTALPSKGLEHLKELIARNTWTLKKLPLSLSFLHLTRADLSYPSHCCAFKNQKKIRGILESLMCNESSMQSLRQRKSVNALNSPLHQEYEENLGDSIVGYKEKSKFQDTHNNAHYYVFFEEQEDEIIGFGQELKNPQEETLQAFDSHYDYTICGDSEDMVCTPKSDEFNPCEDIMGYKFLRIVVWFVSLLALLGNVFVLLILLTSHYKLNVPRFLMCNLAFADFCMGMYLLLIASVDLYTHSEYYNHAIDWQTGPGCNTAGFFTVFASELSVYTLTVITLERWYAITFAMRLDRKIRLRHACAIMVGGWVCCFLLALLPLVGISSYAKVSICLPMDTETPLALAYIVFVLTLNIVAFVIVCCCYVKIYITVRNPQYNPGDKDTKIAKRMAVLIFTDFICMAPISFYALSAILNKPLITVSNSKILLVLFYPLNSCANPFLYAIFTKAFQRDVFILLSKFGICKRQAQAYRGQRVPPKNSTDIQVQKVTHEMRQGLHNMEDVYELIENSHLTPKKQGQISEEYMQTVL
Sequence of Nuclear receptor subfamily 1 group I member 3 (Homo sapiens) (Q14994 whole entry, looked up): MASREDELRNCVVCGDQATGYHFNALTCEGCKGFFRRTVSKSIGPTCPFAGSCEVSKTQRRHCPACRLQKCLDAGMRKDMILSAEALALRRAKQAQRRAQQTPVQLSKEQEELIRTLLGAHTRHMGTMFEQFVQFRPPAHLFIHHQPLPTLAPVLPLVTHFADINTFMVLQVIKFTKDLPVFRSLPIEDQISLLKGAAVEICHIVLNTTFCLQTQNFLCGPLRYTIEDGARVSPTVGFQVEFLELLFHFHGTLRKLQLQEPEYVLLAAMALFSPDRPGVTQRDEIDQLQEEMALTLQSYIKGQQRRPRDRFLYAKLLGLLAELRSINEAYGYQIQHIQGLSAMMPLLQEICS
Sequence of Luciferin 4-monooxygenase (Photinus pyralis) (P08659 whole entry, looked up): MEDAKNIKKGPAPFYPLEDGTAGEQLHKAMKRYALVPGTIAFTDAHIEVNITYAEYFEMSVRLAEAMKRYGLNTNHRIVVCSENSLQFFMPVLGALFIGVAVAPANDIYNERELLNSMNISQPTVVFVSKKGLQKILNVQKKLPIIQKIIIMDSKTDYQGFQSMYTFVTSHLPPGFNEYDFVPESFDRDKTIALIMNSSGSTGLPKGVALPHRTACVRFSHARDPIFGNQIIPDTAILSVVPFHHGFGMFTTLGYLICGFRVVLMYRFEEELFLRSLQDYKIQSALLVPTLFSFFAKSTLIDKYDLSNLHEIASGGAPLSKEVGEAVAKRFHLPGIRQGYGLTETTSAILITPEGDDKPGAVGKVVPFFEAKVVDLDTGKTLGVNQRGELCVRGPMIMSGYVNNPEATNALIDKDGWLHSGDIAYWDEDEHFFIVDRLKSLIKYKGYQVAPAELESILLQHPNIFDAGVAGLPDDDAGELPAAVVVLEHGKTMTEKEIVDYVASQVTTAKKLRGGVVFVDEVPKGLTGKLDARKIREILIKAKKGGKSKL

| Compound | Potency [1] | Potency [2] | Potency [3] | Potency [4] | Potency [5] | outcome [6] | Potency [7] | Potency [8] | outcome [9] | Potency [10] | Potency [11] | Potency [12] | Potency [13] | Potency [14] | Potency [15] | Potency [16] | Potency [17] | Potency [18] | Potency [19] |
| --- | --- | --- | --- | --- | --- | --- | --- | --- | --- | --- | --- | --- | --- | --- | --- | --- | --- | --- | --- |
| CN(C)[C@@H]1C(=O)C(C(N)=O)=C(O)[C@@]2(O)C(=O)C3=C(O)c4c(O)ccc(Cl)c4[C@@H](O)[C@H]3C[C@@H]12 | inactive | inactive | inactive | inactive | inactive | inactive | inactive | inactive | inactive | inactive | inactive | inactive | inactive | inactive | inactive | inactive |  |  |  |
| CCOC(=O)/C=C(C)/C=C/C=C(C)/C=C/c1c(C)cc(OC)c(C)c1C | inactive | inactive | inactive | 531 nM (active) |  |  |  |  |  | inactive | inactive | inactive |  | inactive |  | inactive | inactive |  |  |
| CC(C)OC(=O)c1cc2c(OCC(O)CNC(C)(C)C)cccc2[nH]1 (configuration not stated) | inactive | inactive | inactive | inactive |  |  |  |  |  | inactive | inactive | inactive |  | inactive |  |  |  |  |  |
| O=C(O)c1ccc(Cl)c(Cl)c1 | inactive | inactive | inactive | inactive |  |  |  |  |  | inactive | inactive | inactive | inactive | inactive | inactive | inactive | inactive | inactive | inactive |
| C[n+]1ccn(Cc2ccccc2)c1 | inactive | inactive | inactive | inactive |  |  |  |  |  | inactive | inactive |  |  | inactive | inactive | inactive |  |  | inactive |
| CSc1ccc(/C=C2/C(C)=C(CC(=O)O)c3cc(F)ccc32)cc1 | inactive | inactive | inactive | inactive |  |  |  |  |  |  |  | inactive | inactive | inactive | inactive | inactive | inactive |  | inactive |
| O=C1CCCCCN1SSN1CCCCCC1=O | inactive | inactive | 24.3 µM (active) |  |  |  |  |  |  | inactive | inactive | inactive |  | inactive | inactive |  | inactive | 27.3 µM (active) |  |
| CCN(CC)CCNC(=O)c1c(C)[nH]c(/C=C2\C(=O)Nc3ccc(F)cc32)c1C | 7.56 µM (active) | 33.5 µM (active) | 26.6 µM (active) |  |  |  |  | 8.74 µM (active) |  | 10.6 µM (active) |  | 10.6 µM (active) | 10.6 µM (active) | 29.8 µM (active) |  |  | inactive |  |  |
| NC(=O)N1C(=O)C(C(=O)c2cc(Cl)cs2)c2cc(F)c(Cl)cc21 (configuration not stated) | 49 µM (active) | inactive | inactive |  |  |  |  |  |  | 27.3 µM (active) | 71 µM (active) |  |  | 30.6 µM (active) | inactive | inactive | inactive | inactive | 38.6 µM (active) |
| Oc1ccc(N=Nc2ccccc2)cc1 | inactive | inactive | inactive | 2470 nM (active) |  |  |  |  |  | 49.2 µM (active) | 9.06 µM (active) |  |  | 27.7 µM (active) |  | 49.2 µM (active) | 27.7 µM (active) | inactive |  |
| [Cl][Bi]([Cl])([c]1ccccc1)([c]1ccccc1)[c]1ccccc1 | 2.74 µM (active) | 54.2 µM (active) | 3.83 µM (active) |  |  |  |  |  |  | 13.6 µM (active) | 12.6 µM (active) | 21.6 µM (active) |  | 6.08 µM (active) |  | 2.16 µM (active) |  | 12.1 µM (active) |  |
| Clc1ccc2cc3ccccc3cc2c1 | inactive | inactive | inactive |  |  |  |  |  |  | inactive | inactive | inactive | inactive | inactive | 68.5 µM (active) |  | 54.4 µM (active) | inactive |  |
| Cc1cc(O)c(C(C)(C)C)cc1Sc1cc(C(C)(C)C)c(O)cc1C | 12.3 µM (active) | 61 µM (active) | inactive |  |  |  |  |  |  | 30.6 µM (active) | inactive | 48.5 µM (active) | 54.4 µM (active) | 30.6 µM (active) | inactive | 9.67 µM (active) | inactive | 21.6 µM (active) | 21.6 µM (active) |
| Cc1cc(O)c(C(C)(C)C)cc1C(C)(C)C | 21.9 µM (active) | 43.3 µM (active) | 54.5 µM (active) |  |  |  |  |  |  | 54.5 µM (active) | inactive | 61.1 µM (active) |  | 48.6 µM (active) | inactive |  | inactive |  |  |
| CCCCCCCCNC(C)C(O)c1ccc(SC(C)C)cc1 (configuration not stated) | 9.52 µM (active) | 26.6 µM (active) | 13.3 µM (active) |  |  |  |  |  |  | 26.6 µM (active) | inactive | 29.8 µM (active) | 29.8 µM (active) | 29.8 µM (active) | inactive |  |  |  |  |
| CCCC(c1cc(C(C)(C)C)c(O)cc1C)c1cc(C(C)(C)C)c(O)cc1C | 11.1 µM (active) | 27.6 µM (active) | 27.6 µM (active) |  |  |  |  |  |  | 19.6 µM (active) | inactive | 39 µM (active) | 31 µM (active) | 22 µM (active) | inactive | 6.19 µM (active) |  | 24.6 µM (active) | 24.6 µM (active) |
